Here are results for six compounds from PubChem BioAssay.

Test [1] in a line: reducers of endogenous Her2 protein level, primary screen, SKBR3 breast tumor cells, AlphaScreen, ATP viability (AID 461;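 active = Her2 level under about 52% in both replicate screens, with viability over 70% of control, limit read from the data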;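 as to Her2 level: lower value means less Her2 protein in the cells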;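 as to viability: percent of carrier control wells set as 100% viability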). Particulars: 18-24 h, measured here: SKBR3 viability, ATP luminescence, at 10 µM. On the technique in general: In Alpha technology, singlet oxygen from a donor bead excites a nearby acceptor bead.
In test [2] the target is Receptor tyrosine-protein kinase erbB-2 (Homo sapiens) (UniProt P04626). The test is described as above. Particulars: 18-24 h, at 10 µM, stronger effect = lower value.
The nature of test [3]: SK-BR-3 cell growth inhibitors, pilot screen, 24 h, human (AID 572;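 active = viability at or below 10% of carrier control in both of two separate runs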;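 also: compound exposure lasted between 18 and 24 h rather than exactly 24 h; 100% = carrier-treated control wells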). Particulars: SK-BR-3 viability, CellTiter-Glo luminescence, at 10 µM, stronger effect = lower value. Background: Cellular ATP, detected with luciferase, serves as a proxy for viable cell number.
Test [4] is described as follows: HUVEC growth inhibition – cell-based, human, primary screen (AID 575;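 active = viability at or below 30% in both replicate assays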;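 also: 100% = median of untreated cell wells with 0.1% DMSO on each plate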). Particulars: HUVEC proliferation, CellTiter-Glo luminescence, 72 h; at 10 µM; stronger effect = lower value.
Test [5] can be described thus: growth inhibitors of H69AR lung tumor, primary screen, human, duplicate replicates (AID 580;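 active = viability at or under a set limit in both replicates, limit being median viability minus 3 SD, cut at about 48% in these data, passing the limit was not always enough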;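 also: 100% = mean luminescence of untreated wells and 0% = no signal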). Particulars: H69AR lung tumor cells viability, ATP luminescence, 72 h; at 10 µM; stronger effect = lower value.
Test [6] in a line: reversal of MRP1-mediated doxorubicin resistance, pilot screen, H69AR cells, doxorubicin co-treatment (AID 601;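 active = viability loss from added drug above about 55%, and viability with drug at most 40%, in both replicates, limit read from the data, passing the limit was not always enough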). Particulars: CellTiter-Glo, 72 h, at 10 µM; for differential viability (reversal): stronger effect = higher value.
The nature of test [7]: 384-well plate pilot, post-Golgi transport modulator project, inhibition of yeast transport mutant growth (AID 636; in the data active = inhibition above about 31%). Particulars: absorbance 615 nm, about 18 h, stronger effect = higher value.
Test [8] in a line: growth suppression of yeast trafficking mutant, preliminary HTS, modulators of trafficking downstream of Golgi apparatus project, 1536-format plate, OD 615 nm (AID 637; in the data active = inhibition above about 30%). Particulars: yeast transport mutant growth, absorbance 615 nm, 18 h; stronger effect = higher value.
A short description of test [9]: OD615 S. cerevisiae growth inhibition, permissive medium, pilot counter-assay, permissive growth control for S. cerevisiae lifespan shortening project (AID 705). Particulars: OD615, 24 h, at 10 µM, stronger effect = higher value.
Test [10] in a line: Restrictive medium S. cerevisiae growth inhibition, OD615, pilot screen of yeast lifespan reduction project, restrictive growth control (AID 706;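 active = growth inhibition above a set limit, 3 SD over mean compound inhibition, in both replicates, cut at about 43% in these data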;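 also: modified DeaD lifespan yeast strain shifted to restrictive glucose medium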). Particulars: OD615, 48 h, at 10 µM, stronger effect = higher value.
Test [11] can be described thus: viability gain of MRP-1-high H69AR cells under doxorubicin, pilot screen, MRP-1 activator project, CellTiter-Glo, duplicate (AID 807;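 active = viability increase at or above a cutoff of the median across tested compounds plus 3 SD, cut at about 8.5% in these data, passing the limit was not always enough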;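 also: compound pretreatment 18-22 h then 72 h combined with doxorubicin; 0% = doxorubicin alone and 100% = vehicle without doxorubicin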). Particulars: H69AR viability with doxorubicin, CellTiter-Glo luminescence; at 10 µM; stronger effect = higher value.
Test [12] can be described thus: growth suppression of beta-catenin knockout HCT116, pilot screen, human colon tumor cells (AID 823;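 active = cell viability at or below a set limit in both duplicate runs, the limit being the all-compound median minus 4 SD, cut at about 23% in these data, passing the limit was not always enough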;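 also: 0% = wells killed by 20 µM Hyamine and 100% = untreated DMSO cell wells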). Particulars: CellTiter-Glo, 60 h, at 10 µM, stronger effect = lower value.
A short description of test [13]: growth suppression of PTEN-deleted HCT116, pilot screen, cell-based, HCT116 clonal line, CellTiter-Glo (AID 824;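 active = viability at or below 27.92% in each of two runs, the all-compound median minus 4 SD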;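 also: 0% = 20 µM Hyamine control and 100% = vehicle cell control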). Particulars: 60 h, at 10 µM, stronger effect = lower value.
A short description of test [14]: inhibitors of the yeast RAM network, pilot screen, dse1pr::URA3 reporter, 5-FOA selection (AID 869;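 active = inhibition over a set limit, the all-compound mean plus 3 SD, in both replicate runs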;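 also: 0% = DMSO wells with no growth and 100% = 10 µM 1-NA-PP1 with full growth; RAM network block rescues cells from 5-FOA so hits raise OD615 growth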). Particulars: S. cerevisiae dse1pr::URA3 5-FOA growth, OD615, 2 d; at 10 µM; stronger effect = higher value; strain carries analog-sensitive mutant Cbk1 kinase.
A short description of test [15]: RAM signaling pathway blockade in yeast – S. cerevisiae, Pdr1DBD-CYC8 efflux-inhibited sensitized strain, primary screen (AID 1298;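 active = RAM network inhibition above 8.4% in each of two replicates, 3 SD over the compound average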;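 also: 0% = DMSO untreated cells without growth and 100% = 10 µM 1-NA-PP1 full growth; higher means more yeast growth rescued from 5-FOA killing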). Particulars: S. cerevisiae cbk1-as DSE1-URA3 strain, 5-FOA growth OD615, 2 d; at 50 µM; stronger effect = higher value.
Setting [16] is: H69AR cells + 2 uM doxorubicin, measured here: viability with 2 uM doxorubicin, stronger effect = lower value.
Where [17] appears, read: H69AR cells, compound alone cytotoxicity.

The viability is a read-out of living cells in per cent, often relative to untreated cells. In general, inhibition refers to the change of the read-out against control, counted positive when it falls.

Records with an inconclusive call do not appear. Activity calls are given as the source filed them.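 The calls were made as follows, unless noted: active = growth inhibition above 25% in both replicates, a cutoff set 3 SD above the mean; inconclusive = above 25% in only one replicate; inactive = the rest.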

Receptor tyrosine-protein kinase erbB-2 (Homo sapiens), sequence (P04626 whole entry, looked up): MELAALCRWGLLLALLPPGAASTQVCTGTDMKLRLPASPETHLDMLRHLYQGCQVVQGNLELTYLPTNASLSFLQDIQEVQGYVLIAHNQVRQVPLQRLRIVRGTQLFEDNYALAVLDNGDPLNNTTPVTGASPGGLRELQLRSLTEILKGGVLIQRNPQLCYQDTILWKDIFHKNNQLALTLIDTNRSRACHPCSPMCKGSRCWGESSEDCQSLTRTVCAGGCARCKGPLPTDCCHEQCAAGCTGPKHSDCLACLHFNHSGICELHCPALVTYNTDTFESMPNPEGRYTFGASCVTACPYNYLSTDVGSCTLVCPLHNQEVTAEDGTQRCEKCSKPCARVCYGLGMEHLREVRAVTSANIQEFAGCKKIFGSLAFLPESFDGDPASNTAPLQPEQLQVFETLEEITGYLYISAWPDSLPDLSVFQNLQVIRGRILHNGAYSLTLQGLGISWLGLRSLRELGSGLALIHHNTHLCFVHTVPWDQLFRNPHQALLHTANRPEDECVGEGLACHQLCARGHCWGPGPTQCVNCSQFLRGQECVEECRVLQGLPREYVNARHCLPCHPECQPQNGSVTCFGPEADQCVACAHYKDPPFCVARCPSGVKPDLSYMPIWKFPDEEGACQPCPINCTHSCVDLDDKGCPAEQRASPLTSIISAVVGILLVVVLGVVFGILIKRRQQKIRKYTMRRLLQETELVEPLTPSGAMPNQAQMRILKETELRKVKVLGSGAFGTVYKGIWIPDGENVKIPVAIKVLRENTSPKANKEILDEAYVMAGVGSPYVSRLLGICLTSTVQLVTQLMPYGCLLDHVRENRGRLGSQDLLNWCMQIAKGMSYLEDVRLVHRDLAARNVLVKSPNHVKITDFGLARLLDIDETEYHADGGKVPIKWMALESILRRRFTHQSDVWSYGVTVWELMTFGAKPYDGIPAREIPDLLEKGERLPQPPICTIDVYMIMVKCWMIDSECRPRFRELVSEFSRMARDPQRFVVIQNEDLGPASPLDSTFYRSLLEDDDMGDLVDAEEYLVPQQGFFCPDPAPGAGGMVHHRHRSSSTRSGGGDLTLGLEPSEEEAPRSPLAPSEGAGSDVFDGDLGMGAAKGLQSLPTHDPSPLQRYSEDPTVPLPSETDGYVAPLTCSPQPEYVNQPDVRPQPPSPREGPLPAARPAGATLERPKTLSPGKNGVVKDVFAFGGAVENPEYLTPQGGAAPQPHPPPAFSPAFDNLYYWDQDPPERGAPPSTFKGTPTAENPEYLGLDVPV

As for `CCc1cccc(NC(=O)CCc2nc(-c3cccs3)no2)c1`, the viability in test [1] was 108%; in test [3], 108% (inactive); in test [4], 95.4% (inactive); in [5], 101% (inactive); in test [6] (setting [16]), 85.1%; in test [6] (setting [17]) it was 101%. The viability in [12] is 95.6% (inactive); in test [13], 97.6% (inactive). Besides, in test [2], the Her2 level is 107% (inactive). Also, the differential viability (reversal) in [6] (H69AR cells + 2 uM doxorubicin) is 15.6% (inactive). The inhibition is -3.47% (inactive) in [7], -0.98% (inactive) in [8] and 0.515% (inactive) in test [14]. Also, the growth inhibition in test [9] is -1.88% (inactive); in [10], -1.74% (inactive). In addition, the viability increase in test [11] is -1.34% (inactive). Also, in test [15], the RAM network inhibition was -1.4% (inactive).
Consider `CCOC(=O)c1ccc2[nH]c3c(c2c1)CN(C)CC3`, for which the viability in test [1] is 94%; in test [3], 94% (inactive); in test [4] it was 86.6% (inactive); in test [5], 93.7% (inactive); in test [6] (setting [16]) it was 85.8%; in test [6] (setting [17]), 93.7%. Also, the viability was 44% (inactive) in test [12] and 56.9% (inactive) in [13]. For the same compound, the Her2 level in [2] was 87.5% (inactive). Further, the differential viability (reversal) in test [6] (H69AR cells + 2 uM doxorubicin) was 7.91% (inactive). The inhibition was -4.27% (inactive) in test [7], -0.83% (inactive) in test [8] and 0.51% (inactive) in test [14]. The growth inhibition in [9] was -4.7% (inactive); in test [10] it was 10.1% (inactive). The viability increase in [11] was 0.26% (inactive). For the same compound, in test [15], the RAM network inhibition was 0.47% (inactive).
As for `O=P(O)(CN1CCCCCC1)CN1CCCCCC1`, the viability is 93% in test [1]; 93% (inactive) in test [3]; 96.6% (inactive) in test [4]; 107% (inactive) in test [5]; 99.2% in test [6] (setting [16]); 107% in [6] (setting [17]). Moreover, the viability is 98.3% (inactive) in test [12] and 105% (inactive) in [13]. In test [2], the Her2 level was 97.5% (inactive). The differential viability (reversal) in test [6] (H69AR cells + 2 uM doxorubicin) is 7.6% (inactive). For the same compound, the inhibition in [7] was -2.84% (inactive); in test [8], -0.82% (inactive); in test [14] it was 0.24% (inactive). In addition, the growth inhibition in test [9] was -16.8% (inactive); in [10], -8.96% (inactive). Besides, in test [11], the viability increase was 1.45% (inactive). Besides, in test [15], the RAM network inhibition was 4.85% (inactive).
On to `COc1ccc(NC(=O)CSc2nnc(Cc3cccn3C)n2-c2ccc(F)cc2)cc1`, for which the viability in [1] was 96%; in test [3], 96% (inactive); in [4], 94.4% (inactive); in [5], 94.8% (inactive); in test [6] (setting [16]), 110%; in [6] (setting [17]), 94.8%. Moreover, the viability in test [12] was 88.8% (inactive); in [13] it was 86% (inactive). Moreover, the Her2 level in test [2] is 112% (inactive). In addition, in test [6] (H69AR cells + 2 uM doxorubicin), the differential viability (reversal) is -14.7% (inactive). In addition, the inhibition was -2.27% (inactive) in test [7], -6.5% (inactive) in [8] and 2.56% (inactive) in test [14]. The values for the growth inhibition in test [9] and in [10] were 4.66% (inactive) and 11.6% (inactive), respectively. Besides, the viability increase in test [11] was -2.27% (inactive). Also, in test [15], the RAM network inhibition is 8.6% (inactive).
As to `CCOC(=O)N1CCN(C(=O)c2ccc3nc4ccsc4c(=O)n3c2)CC1`, the viability was 97.5% in test [1]; 97.5% (inactive) in test [3]; 87.2% (inactive) in [4]; 89.4% (inactive) in test [5]; 90.8% in [6] (setting [16]); 89.4% in [6] (setting [17]). Besides, the viability in test [12] and in [13] was 101% (inactive) throughout. In test [2], the Her2 level is 102% (inactive). For the same compound, the differential viability (reversal) in test [6] (H69AR cells + 2 uM doxorubicin) is -1.36% (inactive). The inhibition in test [7] was -7.87% (inactive); in [8], -6.39% (inactive); in test [14], 0.335% (inactive). Also, the growth inhibition in [9] is 5.57% (inactive); in test [10], 7.09% (inactive). Besides, in test [11], the viability increase was -4.18% (inactive). Also, in [15], the RAM network inhibition is -0.16% (inactive).
For the compound `COC(=O)CN1C(=O)CC(C)(C)S(=O)c2ccccc21` (configuration not stated), the viability is 114% in test [1]; 114% (inactive) in [3]; 118% (inactive) in [4]; 99.3% (inactive) in [5]; 90.4% in test [6] (setting [16]); 99.3% in test [6] (setting [17]). Further, the viability was 107% (inactive) in test [12] and 99.7% (inactive) in test [13]. Besides, the Her2 level in test [2] is 110% (inactive). The differential viability (reversal) in test [6] (H69AR cells + 2 uM doxorubicin) is 8.85% (inactive). The inhibition in test [7] was -4.4% (inactive); in test [8], 16.3% (inactive); in [14] it was 0.32% (inactive). For the same compound, the growth inhibition in [9] was -14.5% (inactive); in test [10] it was -3.88% (inactive). In addition, the viability increase in test [11] was -0.45% (inactive). The RAM network inhibition in [15] is 2.09% (inactive).
